# MgrA DNA FP = alters Staphylococcus aureus MgrA binding to DNA | 84,000 compounds, 0.13% hits | AID 602314 | inhibition, % (test concentration not listed) | fluorescence polarization; in the data active = inhibition above about 30%, passing the limit was not always enough;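 note: 0% = protein plus DNA without compound and 100% = DNA alone without protein; higher means less MgrA bound to DNA so lower polarization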
# * hit, by the source's call. The sample as a whole holds a higher share of hits than the screen did.
SMILES,MgrA DNA FP
O=[N+]([O-])c1ccc(N2CCCCC2)c2nonc12,16
N#CC(C#N)=Cc1c(F)cccc1Cl,1
COc1cc2c(cc1O)CC1c3c(c(OC)c(OC)c(OC)c3-2)CCN1C (stereo not drawn),4
COc1cc(C=C2C(=O)N(C)C(=O)N(C)C2=O)ccc1OS(=O)(=O)c1ccccc1,-1
N#Cc1ccc(/C=C/[N+](=O)[O-])cc1,-2
CCN1C(=O)NC(=O)/C(=C\c2cn(CC(=O)N3CCCCC3C)c3ccccc23)C1=O (stereo not drawn),15
O=[N+]([O-])c1ccc(N2CCCC2)c2nonc12,52*
O=C(CN1CCCCC1)Nc1ccc(Cl)cc1C(=O)c1ccccc1Cl,-2
COC(=O)C1=CN2C(C=C1)C(C(=O)OC)(C(=O)OC)[C@@H](c1cccnc1)[C@@H]2C#N (stereo partly drawn),52*
C=CCOc1ccc(/C=C/[N+](=O)[O-])cc1,1
